HepG2 viability = HepG2 cytotoxicity, counter-screen for TGF-b inhibitors; HepG2 CAGA-GFP viability, ATP luminescence, 18 h; Potency, µM (highest dose often 46.1 µM), for the others: at the top dose activity change, negative = cytotoxicity, hits mostly cytotoxic; 410,000 tested, 0.76% active; further: potency means the concentration at half of the fitted maximal effect
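HepG2 CAGA-GFP cells (1000/well, DMEM with 1% FBS) received compound, then TGF-beta at 500 pg/mL final, and were incubated 18 hours at 37 degrees C. Viability was read by CellTiter-Glo luminescence. Media-only wells were set as complete cell-killing and DMSO as no toxicity.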
ATXN viability = reduces viability in counter-screen for ATXN expression inhibitors | S2 cells (HEK-293 line with an ATXN2-luciferase reporter) viability, CellTiter-Fluor protease fluorescence, 24 h | Potency, µM (top dose mostly 56.7 µM), hits mostly cytotoxic | 400,000 tested, 0.49% active; further: potency means the concentration at half of the fitted maximal effect; nearly all actives have a fitted effect of over 40% in size
IL-1B inflam inh = inhibitors of inflammasome signaling (IL-1 beta secretion); activity change, % at 57.5 µM; THP-1 LPS/ATP IL-1B secretion, AlphaLISA, 16 h; stronger effect = lower value; AID 743279; 360,000 tested, 4.7% active; in the data active means activity change below about -50%; inconclusive means mostly about -30% to -49%; further: on the % scale 0 is the no-effect control and ±100 the full control effect
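THP-1 cells pretreated 1 hr with compounds (up to 57.5 uM final), then stimulated with LPS (250 ng/mL final) plus ATP (1.25 mM final); secreted IL-1B measured by AlphaLISA after 16 hr, decreased signal indicating inhibition.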
ATXN2 expr inh = ATXN2 expression inhibition; HEK-293 ATXN2-luciferase reporter, luminescence, 24 h; Potency, µM (highest dose often 57 µM), without a hit: at the highest dose activity change, negative = inhibition, usual class: inhibitors; 360,000 tested, 0.72% active; AID 1745845; further: potency means the concentration at half of the fitted maximal effect; on the % scale 0 is the no-effect control and ±100 the full control effect; nearly all actives have a fitted effect of over 55% in size
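qHTS (up to 57 uM final) was run with 24 h compound exposure of reporter cells at 37 °C. Each well was multiplexed: SteadyGlo luminescence measured ATXN2-luciferase expression after a fluorogenic Gly-Phe-AFC viability readout (25 uM final).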
TGFb inhibitor = blocks TGF-b signaling. Potency, µM (highest dose often 46.1 µM), without a hit: at the top dose activity, negative = inhibition, usual class: inhibitors. 410,000 tested, 1.2% active. AID 588855. HepG2 CAGA-GFP TGF-b/SMAD3 reporter, GFP fluorescence, 18 h; TGF-beta stimulated, 500 pg/mL final; further: potency means the concentration at half of the fitted maximal effect; on the % scale 0 is the no-effect control and ±100 the full control effect; nearly all actives have a fitted effect of over 65% in size
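Read-out: total well GFP (ex488/em500-530) summed from mean per-cell fluorescence. Cells: HEPG2 CAGA-GFP, 1% FBS DMEM, 18 h at 37 degrees C with 500 pg/mL final TGF-beta. Unstimulated wells served as the full-inhibition control; stimulated DMSO wells = 0%.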
An asterisk follows results filed as active; i = inactive; ? = inconclusive; . = no result shown. An excerpt weighted towards active compounds, which were near 5.7% of everything screened. Unless noted, the call rests on the fitted dose curve; in most records, active means well fitted curve in the direction sought with a large enough effect; inconclusive means small, poorly fitted or top-dose-only effect, or another doubt; inactive means no such curve, though single readings can be large; an effect the other way counts as inactive or inconclusive.

SMILES	HepG2 viability	ATXN viability	IL-1B inflam inh	ATXN2 expr inh	TGFb inhibitor
CCc1cccc2c(CCO)c[nH]c12	.	i	.	17%	.
CCNc1ccc(/C=C/c2ccnc3ccccc23)cc1	-24%	.	.	.	0%
FC(F)(F)c1cnc(N2CCCN(C(=S)Nc3ccccc3)CC2)c(Cl)c1	-58%	i	-71*	?	?
COc1cc2nc(Cl)nc(N)c2cc1OC	.	i	.	9%	.
Cc1c(Cl)cccc1Nc1nc(NCCO)c2ccccc2n1	-19%	i	-108*	-12%	11µM*
Cc1ccc(-c2nc3n(n2)C(c2ccccc2Cl)C=C(c2ccc(Cl)cc2)N3)cc1 (stereo not drawn)	-2%	?	.	5%	0%
O=C(NNC(=O)c1ccccc1F)c1ccc(-c2ccccc2Cl)o1	-8%	i	-52*	.	-9%
CCOC(=O)c1cc(S(=O)(=O)NCc2ccc(Cl)cc2)[nH]n1	-5%	i	.	-3%	3%
N#CC(C#N)=Cc1ccc(OCC(=O)N2CCOCC2)cc1	-10%	i	-53*	-31%	-11%
Cc1cccc(NC(=O)C2CCCN(S(=O)(=O)c3cccc4nsnc34)C2)c1 (stereo not drawn)	-44%	i	0	-16%	?
CCCOc1ccc(C2=NC(c3ccc(F)cc3)=Nc3ccc(OC)cc3N2)cc1	-19%	i	.	1%	?
O=C(Nc1c(Cl)cncc1Cl)c1ccc(OC(F)F)c(OCC2CC2)c1	.	.	.	-4%	.
Oc1cccc2[nH]ccc12	.	i	.	8%	.
COc1cc2[nH]c(C(=O)NCCc3ccccc3)cc2c(OC)c1OC	-16%	i	?	-2%	-6%
CCC/C(=C1/c2ccccc2C(=O)N1c1ccccc1)c1cnc(OC)nc1	-18%	i	-4	-11%	13µM*
CN(C)S(=O)(=O)c1ccc(C(=O)Nc2ccc(S(=O)(=O)NC3=NCCCCC3)cc2)cc1	-15%	i	8	8%	-4%
COc1cccc(OC)c1NC(=O)c1ccc(-c2cc(Cl)ccc2Cl)o1	-30%	i	-58*	?	?
CCc1ccc2nc(N(CCN(C)C)C(=O)/C=C/c3cccs3)sc2c1	-97%	?	-81*	.	?
C#CCN(C[C@H]1[C@H](OC(=O)Nc2cccs2)[C@H](OC(=O)Nc2cccs2)C[C@H]2C(=O)N(c3ccccc3)C(=O)[C@@H]12)S(=O)(=O)c1ccc(C)cc1	0%	i	-15	3%	-1%
C=CCn1cc(CN2CCC(C(=O)Nc3cccc(-c4cccc(F)c4)c3)CC2)c(C)n1	8.9µM*	i	-9	?	?
Cc1ccccc1OCCn1c(=N)n(C(C)C)c2ccccc21	-87%	.	.	.	?
COc1ccc(NC(=O)c2c(C)oc3ccc(O)c(CN4CCN(Cc5ccccc5)CC4)c23)cc1	-33%	.	.	.	?
O=C(c1ccc(COc2ccc(Br)cc2)o1)N1N=C(C(F)F)CC1(O)C(F)F (stereo not drawn)	-32%	?	?	-15%	-5%
Cc1ccc(-c2onc(C)c2C)cc1S(=O)(=O)NC1CCC(C)CC1 (stereo not drawn)	-36%	.	.	.	10µM*
OCc1cn(-c2ccccc2)nc1-c1ccc2c(c1)OCCO2	-26%	i	-23	50%	0%
SMILES	HepG2 viability	ATXN viability	IL-1B inflam inh	ATXN2 expr inh	TGFb inhibitor
Cc1cc(C)cc(C(=O)NCC(=O)N2CCN(c3cccc(Cl)c3)CC2)c1	-6%	i	-70*	?	?
NC(=O)c1cc([N+](=O)[O-])ccc1NCc1ccc(N)cc1	6%	i	-17	3.5µM*	?
O=c1oc2ccccc2c2c1C(c1ccc(Cl)cc1)Nc1ccc3ccccc3c1-2 (stereo not drawn)	4%	i	17	-30%	-3%
CCc1nc2ccccc2nc1N1CCN(S(=O)(=O)c2c(C)cc(Cl)cc2C)CC1	-3%	i	78	.	-2%
O=C(COC(=O)/C=C/c1ccc2ccccc2n1)NNC(=O)c1ccccc1	-38%	i	?	.	?
Cc1onc(-c2ccc3c(c2)OCO3)c1-c1ccc2[nH]ccc2c1	-13%	?	-57*	-23%	13µM*

Compound activity: PubChem BioAssay, National Center for Advancing Translational Sciences (NCATS)
